This is part of a sample that, as a whole, favours compounds with a hit. Of some 83,000 tested, about 20% had one in any assay.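 Results are percent growth after 48 hours of single-concentration exposure. 100 means growth as in untreated cells, lower positive values show inhibition; negative values down to -100 show cell death.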 Activity calls are given as the source filed them. The calls were made as follows: active = growth percent below 10; inactive = the rest.
Key:
Assay in all cases: NCI-60 one-dose screen, 48 h (100 = growth as untreated, 0 = no growth, -100 = all killed)
Details in all cases: 10 µM unless noted
HCT-15 colon = test system: HCT-15 colon
HT29 colon = test system: HT29 colon
SNB-75 CNS = test system: SNB-75 CNS
SNB-19 CNS = test system: SNB-19 CNS
U251 CNS = test system: U251 CNS
PC-3 prostate = test system: PC-3 prostate
SK-MEL-5 melanoma = test system: SK-MEL-5 melanoma
UACC-62 melanoma = test system: UACC-62 melanoma
LOX IMVI melanoma = test system: LOX IMVI melanoma
SK-MEL-28 melanoma = test system: SK-MEL-28 melanoma
SK-MEL-2 melanoma = test system: SK-MEL-2 melanoma
EKVX NSCLC = test system: EKVX NSCLC
SN12C renal = test system: SN12C renal
UO-31 renal = test system: UO-31 renal
TK-10 renal = test system: TK-10 renal
ACHN renal = test system: ACHN renal
CAKI-1 renal = test system: CAKI-1 renal
A498 renal = test system: A498 renal
CCRF-CEM leukemia = test system: CCRF-CEM leukemia
MOLT-4 leukemia = test system: MOLT-4 leukemia

Measured: growth

O=c1[nH]c2ccccc2cc1CSc1ccccc1Nc1nccc(-c2ccc3c(c2)OCO3)n1
inactive: HCT-15 colon 95.1% | HT29 colon 94.4% | SNB-19 CNS 63.1% | U251 CNS 51.3% | PC-3 prostate 79.2% | SK-MEL-5 melanoma 87.2% | UACC-62 melanoma 68.5% | LOX IMVI melanoma 76.5% | SK-MEL-28 melanoma 83% | SK-MEL-2 melanoma 96.7% | EKVX NSCLC 86.6% | SN12C renal 57% | UO-31 renal 77.6% | TK-10 renal 107% | ACHN renal 51.6% | CAKI-1 renal 16% | A498 renal 126% | CCRF-CEM leukemia 101% | MOLT-4 leukemia 93.6%
active: SNB-75 CNS 9.83%

COc1ccc(N=Nc2c(N)nn3c(-c4ccc(OC)c(OC)c4)ccnc23)cc1
active: CAKI-1 renal -60.2%
inactive: HCT-15 colon 91.7% | HT29 colon 68.5% | SNB-75 CNS 82.3% | SNB-19 CNS 74.1% | U251 CNS 69.3% | PC-3 prostate 87.5% | SK-MEL-5 melanoma 77.4% | UACC-62 melanoma 64.3% | LOX IMVI melanoma 86.1% | SK-MEL-28 melanoma 86.4% | SK-MEL-2 melanoma 103% | EKVX NSCLC 103% | SN12C renal 88.5% | UO-31 renal 108% | TK-10 renal 88.6% | ACHN renal 77.4% | A498 renal 95.7% | CCRF-CEM leukemia 86.9% | MOLT-4 leukemia 100%

Oc1ccc(F)c(Nc2nc(SCCN3CCOCC3)nc3c2cnn3CC(Cl)c2ccc(Br)cc2)c1 (stereo not given)
inactive: SNB-75 CNS 15.2% | SNB-19 CNS 46.1% | U251 CNS 21.9% | SK-MEL-5 melanoma 18.1% | UACC-62 melanoma 20.8% | SK-MEL-28 melanoma 21% | SK-MEL-2 melanoma 33.5% | EKVX NSCLC 30% | SN12C renal 32.3% | UO-31 renal 16.9% | TK-10 renal 68.6% | ACHN renal 16.5% | CAKI-1 renal 24% | A498 renal 63.1%
active: HCT-15 colon 1.07% | HT29 colon 8.07% | PC-3 prostate 7.79% | LOX IMVI melanoma -17.8% | CCRF-CEM leukemia -3.71% | MOLT-4 leukemia 6.17%

Cc1ccc(C(=O)Nc2cc(-c3ccccc3)cc(C(F)(F)F)c2)cc1C#Cc1cnc2cccnn12
inactive: HCT-15 colon 57.7% | HT29 colon 34.8% | SNB-75 CNS 112% | SNB-19 CNS 92.3% | U251 CNS 74.9% | PC-3 prostate 65.8% | SK-MEL-5 melanoma 26% | UACC-62 melanoma 46.1% | LOX IMVI melanoma 39.4% | SK-MEL-28 melanoma 52.9% | SK-MEL-2 melanoma 58.7% | EKVX NSCLC 63% | SN12C renal 65.9% | UO-31 renal 56.5% | TK-10 renal 79.3% | ACHN renal 59.9% | CAKI-1 renal 70.4% | A498 renal 133% | CCRF-CEM leukemia 38.1% | MOLT-4 leukemia 35.5%

O=C(N/N=C/c1ccsc1)c1[nH]c2ccc(Br)cc2c1-c1ccccc1
active: HCT-15 colon -62.8% | HT29 colon -62.8% | SNB-75 CNS -32.3% | SNB-19 CNS -41.5% | U251 CNS -89.1% | PC-3 prostate -26.1% | SK-MEL-5 melanoma -97.2% | UACC-62 melanoma -91.6% | LOX IMVI melanoma -100% | SK-MEL-28 melanoma -87.4% | SK-MEL-2 melanoma -82.8% | EKVX NSCLC -26.3% | SN12C renal -87.5% | UO-31 renal -49.4% | TK-10 renal -13.3% | ACHN renal -28% | CAKI-1 renal -21.8% | A498 renal -48.1% | CCRF-CEM leukemia 6.69% | MOLT-4 leukemia -8.25%

COc1ccc(/C=C/C(=O)c2ccc(OC)c(S(N)(=O)=O)c2)c(C(F)(F)F)c1
inactive: SNB-75 CNS 37.6% | PC-3 prostate 11.2% | SK-MEL-5 melanoma 18.9% | UACC-62 melanoma 30.6% | SK-MEL-28 melanoma 35.5% | SK-MEL-2 melanoma 60.8% | EKVX NSCLC 14.5% | UO-31 renal 25.6% | TK-10 renal 77.9% | CAKI-1 renal 24.7% | A498 renal 195%
active: HCT-15 colon -52% | HT29 colon 6.34% | SNB-19 CNS -28.6% | U251 CNS -64.7% | LOX IMVI melanoma -93% | SN12C renal 8.16% | ACHN renal 9.82% | CCRF-CEM leukemia 2.27% | MOLT-4 leukemia -0.0099%

NNc1ncnc2sc3c(c12)CCN(Cc1ccccc1)C3
inactive: HCT-15 colon 32.9% | HT29 colon 20.7% | SNB-75 CNS 80.7% | SNB-19 CNS 69.4% | U251 CNS 51.4% | PC-3 prostate 59.5% | SK-MEL-5 melanoma 48% | UACC-62 melanoma 53.1% | LOX IMVI melanoma 39.7% | SK-MEL-28 melanoma 73% | SK-MEL-2 melanoma 82% | EKVX NSCLC 36% | SN12C renal 57% | UO-31 renal 51.7% | TK-10 renal 93.5% | ACHN renal 57.4% | CAKI-1 renal 56.4% | A498 renal 93.7% | CCRF-CEM leukemia 15.8% | MOLT-4 leukemia 19.7%

Cc1ccc2c(c1)nc(-c1ccccc1)n2CC(=O)N=Nc1c(O)[nH]c2ccc(Cl)cc12
active: HCT-15 colon -45.7% | HT29 colon -62.7% | SNB-75 CNS -83% | SNB-19 CNS -62.3% | U251 CNS -77.7% | PC-3 prostate -51.2% | SK-MEL-5 melanoma -62.6% | UACC-62 melanoma -63.5% | LOX IMVI melanoma -70.1% | SK-MEL-28 melanoma -71.7% | SK-MEL-2 melanoma -75.4% | EKVX NSCLC -31.9% | SN12C renal -77.9% | UO-31 renal -89.6% | TK-10 renal -15.1% | ACHN renal -89.5% | CAKI-1 renal -42.6% | A498 renal -71.1% | CCRF-CEM leukemia 4.22% | MOLT-4 leukemia -20.3%

O=C(Nc1ccc(-c2ccc3c(c2)NC(=O)/C3=C\c2ccc[nH]2)cc1)Nc1ccc(Cl)c(C(F)(F)F)c1
active: MOLT-4 leukemia 9.33%
inactive: HCT-15 colon 26.5% | HT29 colon 17.4% | SNB-75 CNS 38.5% | SNB-19 CNS 72.9% | U251 CNS 37.9% | PC-3 prostate 39.5% | SK-MEL-5 melanoma 49.3% | UACC-62 melanoma 31.7% | LOX IMVI melanoma 46.9% | SK-MEL-28 melanoma 47.7% | SK-MEL-2 melanoma 34.2% | EKVX NSCLC 25.3% | SN12C renal 19.4% | UO-31 renal 36.1% | TK-10 renal 42.1% | ACHN renal 37.3% | CAKI-1 renal 39.3% | A498 renal 39.2% | CCRF-CEM leukemia 27.4%

From PubChem BioAssay (NCI)
